# From PubChem BioAssay
# Most compounds without a hit are left out; they make up all but 19% or so of the library.
# Giardia killer: kills Giardia lamblia | activity change, % at 7.66 µM, hits read low | AID 540267 | Giardia lamblia trophozoite viability | 340,000 compounds, 0.15% hits; in the data active = activity change below about -80%; inconclusive = between about -30% and that limit;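 also: parasites exposed to compound for two days anaerobically before the ATP read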
#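 Killing of trophozoites was scored by loss of ATP luminescence after a 48 hrs anaerobic exposure to compounds at 37 deg C, using 100 cells per well.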
# TDP1 block: inhibitors of human tyrosyl-DNA phosphodiesterase TDP1; Q9NUW8; recombinant TDP1, AlphaScreen DNA substrate cleavage; Potency, µM (titrated, usually from 130 µM), without a hit: at the top dose activity change, negative = inhibition, hits mostly inhibitors; 350,000 compounds, 0.28% hits; also: potency is read from the fitted curve at half-maximal effect; nearly all actives have a fitted effect of over 40% in size
# Target sequence (Q9NUW8 whole entry, looked up): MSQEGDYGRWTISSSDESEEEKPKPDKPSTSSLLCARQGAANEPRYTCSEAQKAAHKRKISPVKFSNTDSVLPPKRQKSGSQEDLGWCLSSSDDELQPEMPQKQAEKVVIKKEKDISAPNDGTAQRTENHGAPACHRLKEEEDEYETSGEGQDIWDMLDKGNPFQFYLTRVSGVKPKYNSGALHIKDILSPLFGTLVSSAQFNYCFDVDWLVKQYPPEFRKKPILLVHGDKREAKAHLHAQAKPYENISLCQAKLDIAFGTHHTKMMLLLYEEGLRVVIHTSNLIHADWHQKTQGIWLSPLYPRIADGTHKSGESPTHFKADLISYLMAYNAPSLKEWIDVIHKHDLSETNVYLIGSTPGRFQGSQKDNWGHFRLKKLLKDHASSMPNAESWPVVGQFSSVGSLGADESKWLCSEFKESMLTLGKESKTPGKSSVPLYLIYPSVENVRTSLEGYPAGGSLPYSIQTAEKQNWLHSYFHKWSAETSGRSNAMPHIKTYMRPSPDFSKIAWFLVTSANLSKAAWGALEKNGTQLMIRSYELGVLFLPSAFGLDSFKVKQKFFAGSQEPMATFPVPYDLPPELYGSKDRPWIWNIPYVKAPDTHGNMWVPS
#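 AlphaScreen read-out: signal falls as enzyme removes the 3' tyrosine-FITC from a 5'-biotinylated DNA oligo (15 nM, 5 min, RT). Enzyme was E. coli-made recombinant Tdp1 at 1 nM, exposed to compound for 15 min beforehand; beads 10 ug/ml, 10 min.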
# IL-1B inflam inh: blocks inflammasome-driven IL-1 beta release | activity change, % at 57.5 µM | THP-1 LPS/ATP IL-1B secretion, AlphaLISA, 16 h; active compounds read low | AID 743279 | 360,000 compounds, 4.7% hits; in the data active = activity change below about -50%; inconclusive = mostly about -30% to -49%
#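 THP-1 cells pretreated 1 hr with compounds (up to 57.5 uM final), then stimulated with LPS (250 ng/mL final) plus ATP (1.25 mM final); secreted IL-1B measured by AlphaLISA after 16 hr, decreased signal indicating inhibition.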
# ELG1 repair inh: ELG1-dependent DNA repair inhibition; 330,000 compounds, 2.3% hits; Potency, µM (doses to about 46.1 µM), for inactives: top-dose activity change, negative = inhibition, hits mostly inhibitors; HEK293T ELG1-luciferase reporter, luminescence, 16 h; DNA damage induced by 5-fluorouridine; AID 504467; also: potency is read from the fitted curve at half-maximal effect; nearly all actives have a fitted effect of over 55% in size
#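 Cells (2,000 per well) received 5-fluorouridine plus test compound or DMSO and were incubated 16 hr at 37 °C, 5% CO2. Luciferase activity was read by luminescence 30 min after ONE-Glo addition; signal suppression marked inhibition of damage-induced ELG1 function.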
# TDP1 cell CPT: growth inhibition of DT40 Tdp1-/-;hTDP1 cells with camptothecin (screen for TDP1 inhibitors); chicken DT40 Tdp1-/-;hTDP1 cells + 20 nM CPT, ATP luminescence, 48 h; Potency, µM (top dose mostly 46.2 µM), for inactives: at the top dose activity change, negative = growth inhibition, actives largely listed as inhibitors; 420,000 compounds, 12% hits; also: potency is read from the fitted curve at half-maximal effect; nearly all actives have a fitted effect of over 55% in size
#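 Chicken DT40 Tdp1-/- cells complemented with human TDP1, 400 cells/well, exposed to compounds plus 20 nM camptothecin for at least 48 h at 37 C; viability read as ATP content by CellTiter-Glo luminescence.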
# TDP1 cell noCPT: qHTS for Inhibitors of human tyrosyl-DNA phosphodiesterase 1 (TDP1): qHTS in cells in absence of CPT; 420,000 compounds, 15% hits; DT40 Tdp1-/- hTDP1 cells, no CPT, ATP luminescence, 48 h; Potency, µM (highest dose often 46.2 µM), inactives show at the top dose activity change, negative = growth inhibition, most hits filed as inhibitors; also: potency is read from the fitted curve at half-maximal effect; nearly all actives have a fitted effect of over 55% in size
#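 Growth of hTDP1-complemented DT40 Tdp1-knockout cells is measured by ATP luminescence after at least 48 hr compound exposure at 37 °C, with DMSO substituting for the 20 nM CPT used in the parallel screen.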
# Active calls of the source: *; i = inactive; ? = inconclusive; · = not tested or not shown; ! = not confirmed by another sample; [ ] = another dose, or the depositor's remark. Unless noted, calls follow the shape of the dose curve; as a rule, active = well fitted curve in the direction sought with a large enough effect; inconclusive = small, poorly fitted or top-dose-only effect, or another doubt; inactive = no such curve, though single readings can be large; an effect the other way counts as inactive or inconclusive. % is scaled to controls: 0 for no effect and ±100 for the full control effect.
SMILES,Giardia killer,TDP1 block,IL-1B inflam inh,ELG1 repair inh,TDP1 cell CPT,TDP1 cell noCPT
COc1ccccc1N(CC(=O)N1CCN(c2ccccc2)CC1)S(=O)(=O)c1ccc(C)cc1,7,7%,-8,-2%,18µM*,?
COc1ccccc1N1CCN(CCCCOc2cccc3ccccc23)CC1,-9,11%,-57*,?,18µM*,9.2µM*
Cc1nn2c(-c3ccccc3)ccnc2c1Br,13,·,25,20%,?,?
CCOc1cc(-c2nc(-c3ccc(-c4ccc(OC)cc4)nc3OC)no2)cc(OCC)c1OCC,·,2%,·,·,18µM*,10µM*
c1ccc(-c2ccc3cnccc3n2)cc1,·,·,-6,·,-5%,-13%
O=C(NCCNCCO)C1(C(F)(F)F)CC(CCc2ccccc2)CCCO1 (centres undefined),-7,7%,·,·,·,·
CCCCn1c(=O)c2oc3ccccc3c2n(Cc2ccccc2C)c1=O,·,5%,·,·,?,?
COc1cccc(NC(=O)c2sc3nc(C)c(C(=O)Nc4ccc(C)cc4C)c(-c4cccs4)c3c2N)c1,·,0%,·,·,?,?
CCOC(=O)c1c(C)oc2nc(C)nc(NCc3ccccc3OCC)c12,·,4%,·,·,?,?
CCOC(=O)c1cc(-c2ccc(C)cc2)n(CCC(=O)N2CCN(c3ccccn3)CC2)c1C,-12,-1%,-56*,21µM*,23µM*,23µM*
Cn1c(=O)c2c([nH]c(OCc3ccc(Cl)cc3Cl)[n+]2Cc2ccc(F)cc2)n(C)c1=O,45,·,2,?,?,?
Cc1c(Cl)sn(-c2ccc(Cl)cc2)c1=O,-3,-1%,?,?,0.26µM*,0.026µM*
COc1ccc(NS(=O)(=O)c2cccc(NC(=O)c3cnccn3)c2)cc1Br,-8,-1%,-20,18µM*,16µM*,18µM*
CCc1cc2c(=O)c(-c3nc4ccccc4[nH]3)coc2c(CN2CCCCC2C)c1O (centres undefined),22,5%,-28,21µM*,?,10µM*
NC(=O)c1cc(Br)cc2c3c([nH]c12)CCCC3,-11,10%,-81*,-16%,18µM*,23µM*
CC1=C(C(=O)Nc2ccc(CC(=O)NCc3ccc(OC(C)C)cc3)cc2)SCCO1,?,·,62,?,0.16µM*,0.18µM*
Cc1cc(C)nc(SC2CC(=O)N(c3ccc(Br)cc3)C2=O)n1 (centres undefined),0,·,29,3%,?,?
O=C(C[n+]1cc(-c2ccc(F)cc2)n2c1CCC2)Nc1nc(-c2ccc(F)cc2)cs1,-3,0%,-12,2%,?,?
COc1ccc2c(=O)c(-c3nc(C)cs3)coc2c1,?,3%,0,?,-21%,-23%
Cc1cc2c(nc1C)CCCN2C[C@H](C)O/N=C\[C@@H](C)[C@H](OCc1ccccc1)C(C)C,·,5%[21 µM],·,·,·,·
COc1cccc(CN2CCNC(=O)C2CC(=O)N(C)C2CCOCC2)c1OC (centres undefined),5,1%,5,6%,-2%,-2%
CCOC(=O)c1c(C(=O)OCC)c(C)n(CCc2ccc(OC)c(OC)c2)c1C,-1,5%,1,15µM*,23µM*,?
CCCCN(CC)C(=O)CCn1c(=O)c2cccn2c2cccnc21,·,-3%,·,·,?,18µM*
Cc1cccc([S+](=O)([O-])NC2CCN(C#N)CC2)c1,·,0%,·,·,·,·
O=C(CSc1n[nH]c(-c2ccccc2Cl)n1)NCc1ccc(F)cc1,·,5%,·,·,-29%,?
SMILES,Giardia killer,TDP1 block,IL-1B inflam inh,ELG1 repair inh,TDP1 cell CPT,TDP1 cell noCPT
CC1(C(=O)Nc2ccc(Cl)c(Cl)c2)CCN1CCc1ccccc1 (centres undefined),·,·,20,·,?,?
CCOC(=O)c1cc(S(=O)(=O)N2CCN(c3ccc(C(C)=O)cc3)CC2)[nH]n1,·,2%,·,·,18µM*,16µM*
CC(NC(=O)c1cccc(S(=O)(=O)N2CCN(C)CC2)c1)C1CC2CCC1C2 (centres undefined),4,-2%,-7,5%,-13%,?
Cc1ccccc1CSc1nc2cccnc2n1Cc1ccc(C(=O)NCCc2cccs2)cc1,·,7%,·,·,13µM*,16µM*
CC(=O)Nc1sc(N/N=C\c2ccccc2F)nc1-c1cccs1,19,7%,-14,?,-24%,-26%
N#Cc1c(-c2ccc(Cl)cc2)n(O)c2ccccc12,-18,·,-54*,·,3.3µM*,3.3µM*
CC1(C(=O)NS(=O)(=O)c2ccc(F)cc2F)CCN1C(=O)c1ccccc1 (centres undefined),·,·,0,·,-4%,-13%
CCCN(CCC)C(=O)c1oc2ccccc2c1NC(=O)Cc1cccc(OC)c1,9,·,1,1%,?,?
COc1cc(C(=O)NCCC2=CCCCC2)ccc1OCc1c(C)noc1C,-3,-4%[56.1 µM],?,15%,-27%,-18%
CC(C)(C)OC(=O)NC(CO)c1cn([C@@H](Cc2cc3ccccc3[nH]2)C(=O)N2CCN(C(=O)OC(C)(C)C)CC2)nn1 (some centres undefined),-13,0%,-2,1%,?,-24%
CC[N+](CC)(CC#Cc1ccccc1)CC(=O)c1ccc(Cl)cc1,-2,5%,-3,-7%,5.8µM*,5.8µM*
CC(OC(=O)CNC(=O)c1cccs1)C(=O)Nc1ccc(S(N)(=O)=O)cc1 (centres undefined),-3,-2%,3,22%,1%,-14%
COc1ccc(S(=O)(=O)N(C)C[C@H]2Oc3c(NC(=O)Nc4ccccc4)cccc3C(=O)N([C@H](C)CO)C[C@@H]2C)cc1,-1,·,0,·,?,?
CCCCNC(=O)c1ccccc1SCC(=O)NC1CCCCCCC1,9,0%,14,0%,-24%,-1%
CSc1ncccc1C(=O)NC1CC(C)(C)Cc2c1cnn2-c1ccccc1C (centres undefined),7,2%,-2,5%,23µM*,?
CCOc1ccc(Nc2nc3ccccc3n3cnnc23)cc1,8,·,0,?,?,23µM*
Cc1cc(C(=O)COc2ccc(C#N)cc2)c(C)n1C1CC1,-2,·,-17,-25%,?,18µM*
